FBA Mtb inh = inhibits M. tuberculosis FBA enzyme; P9WQA3; purified M. tuberculosis FBA, fluorescence read-out; inhibition, % at 1 µM; actives 2.3% (n = 360,000); AID 588726;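 note: 0% = vehicle and 100% = reference inhibitor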
Target sequence (P9WQA3 whole entry, looked up): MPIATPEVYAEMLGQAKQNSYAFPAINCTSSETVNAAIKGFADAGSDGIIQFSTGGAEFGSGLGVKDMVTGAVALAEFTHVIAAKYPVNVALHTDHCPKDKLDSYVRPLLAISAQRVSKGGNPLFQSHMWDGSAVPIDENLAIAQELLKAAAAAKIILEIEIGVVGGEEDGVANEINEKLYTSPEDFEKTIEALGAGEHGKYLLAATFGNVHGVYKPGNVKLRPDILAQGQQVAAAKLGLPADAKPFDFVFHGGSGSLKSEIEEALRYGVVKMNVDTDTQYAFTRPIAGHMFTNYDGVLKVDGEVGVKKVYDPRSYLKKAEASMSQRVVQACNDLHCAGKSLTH
GDH-TPI counter-1 = inhibits GDH-TPI coupling enzymes, artifact for Mtb FBA screen; actives 1.2% (n = 360,000); GDH-TPI coupled enzyme counterscreen, NADH absorbance; inhibition, % at 4.8 µM; AID 588335; in the data active = inhibition above about 30%;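 note: 0% = DMSO wells and 100% = wells lacking the enzyme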
UGM FP inh = blocks M. tuberculosis UGM enzyme; purified UGM, fluorescence polarization probe displacement; actives 0.06% (n = 320,000); inhibition, % at 10 µM; P9WIQ1; in the data active = inhibition above about 10%, passing the limit was not always enough
Rv3671c inh = inhibits the M. tuberculosis serine protease Rv3671c. inhibition, % at 5.96 µM. actives 0.048% (n = 320,000). AID 2606; in the data active = inhibition above about 38%;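 note: extracellular domain of Rv3671c used as enzyme; 0% = enzyme with DMSO and 100% = no enzyme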
Mtb betalactam = beta-lactam sensitization of Mtb H37Rv. AID 434955. inhibition, % at 25 µM. actives 0.27% (n = 330,000). M. tuberculosis H37Rv growth with meropenem, percent inhibition; call rule not given here;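 note: growth measured after seven days incubation then overnight dye step; 0% = bacteria only wells and 100% = bacteria with antibiotic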
SSB-PriA inh = K. pneumoniae PriA-SSBct interaction inhibition | AlphaScreen SSBct-PriA binding, biotinylated peptide | inhibition, % at 33 µM | actives 0.6% (n = 430,000) | AID 1272365; in the data active = inhibition mostly above about 37%, no sharp cut-off; inactive = mostly below about 20%;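 note: plate controls were negative control peptide for no effect and reference peptide for full effect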
Mtb FBA inh conf = Mtb FBA inhibition, confirmed; shares compounds with FBA Mtb inh; purified M. tuberculosis FBA, fluorescence read-out; inhibition, % at 1 µM; actives 78% (n = 5,600);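 note: 0% = vehicle wells and 100% = reference inhibitor wells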
GDH-TPI counter-2 = GDH-TPI inhibition counter-screen for FBA inhibitors | shares compounds with FBA Mtb inh | GDH-TPI coupled enzyme counterscreen, fluorescence | inhibition, % at 1 µM | actives 81% (n = 5,600) | AID 652141; in the data active = inhibition above about 10%
The depositor's hits bear a star; . = no result given; + = active, no number. Most compounds without a hit are left out; they make up all but 3.2% or so of the library. Cut-off read from the data, not from the text of the source, unless noted: active = inhibition above about 27%; inactive = the rest.

SMILES	FBA Mtb inh	GDH-TPI counter-1	UGM FP inh	Rv3671c inh	Mtb betalactam	SSB-PriA inh	Mtb FBA inh conf	GDH-TPI counter-2
CCCn1nc2cc(C(=O)NCc3ccc(C)cc3)ccc2c1OC	58*	9	3	2	-7	0	45*	35*
CCOc1ccc2[nH]c3c(NCCOC)ncnc3c2c1	71*	-1	-3	8	6	3	64*	48*
CNc1cncc(-c2ccccc2CO)n1	73*	25	.	.	.	.	+	+
Cn1cccc1C(CNC(=O)C(=O)Nc1ccon1)N1CCc2ccccc2C1 (stereo not drawn)	.	.	.	.	.	-14	.	.
Cc1ccc(C)c(NC(=O)CSc2nccn3nc(-c4cccc5ccccc45)cc23)c1	.	.	.	.	.	-14	.	.
COc1ccc2c(c1)c(C)cc[n+]2Cc1ccccc1	41*	6	3	.	-4	8	59*	57*
Cc1ccc(Nc2ccc3nonc3c2[N+](=O)[O-])cc1	-6	3	-2	6	6	-15	.	.
CCOC(=O)c1nc(N)c(C(=O)OCC)[nH]1	59*	6	-3	3	-10	-31	198*	166*
CCOC(=O)c1ccc(NC(=O)Cn2cnc(-c3ccc(OCC)cc3)cc2=O)cc1	.	.	.	.	.	-9	.	.
O=C(CSc1ccc2nnc(-c3cccc(F)c3)n2n1)NCc1ccccc1Cl	.	.	.	.	.	14	.	.
COc1ccc(S(=O)(=O)Nc2nc3c(s2)CCCC3)cc1	56*	2	0	3	-7	-3	86*	68*
O=C(Cc1cccs1)N1CCN(C(=O)[C@H]2C[C@@H]2c2ccc3c(c2)OCO3)CC1	.	.	.	.	.	-11	.	.
Cc1nc2ccccn2c(=O)c1NC(=O)c1cc2ccccc2oc1=O	.	.	.	.	.	-8	.	.
O=C(Nc1ccc(S(=O)(=O)Nc2ncccn2)cc1)c1ccccc1NS(=O)(=O)c1ccc(F)cc1	73*	5	2	5	0	-30	-4	-4
O=C(O)COc1ccccc1-c1nc(-c2ccccc2)c(-c2ccccc2)[nH]1	88*	6	1	-2	-6	0	53*	29*
Cc1ccc(NC(=O)C(=O)NCC2CCN(Cc3cccs3)CC2)cc1C	.	.	.	.	.	-11	.	.
O=C(O)c1ccc(-c2ccccc2)[nH]c1=O	106*	19	-4	-3	-4	-7	+	+
Cc1ccc2nc(N(CCN3CCOCC3)C(=O)c3ccco3)sc2c1	.	.	.	.	.	-14	.	.
CCC1(CC)Cc2ccccc2-c2nc(NCCCO)[nH]c(=O)c21	59*	8	-1	0	4	-6	+	+
CC(Oc1cc2oc(=O)c3c(c2cc1Cl)CCCC3)C(=O)NCc1ccccn1 (stereo not drawn)	14	13	-3	-5	97	1	.	.
O=C(CN1CC(c2nc(-c3ccsc3)no2)C1)Nc1cccc(C(F)(F)F)c1	.	.	.	.	.	-8	.	.
O=C(NCc1ccccn1)c1ccc(-c2ccccc2)cc1	5	3	-1	4	-1	-8	.	.
O=C(NN=Cc1c(O)n(C2CC2)c(=S)[nH]c1=O)c1ccccc1	.	.	.	.	.	-13	.	.
CN(C)c1ccc(/C=N/N=C2/NC(=O)C(CC(=O)c3ccccc3)S2)cc1 (stereo not drawn)	.	.	.	.	.	-2	.	.
COc1ccc2nc(-n3nc(C)cc3NC(=O)c3ccccc3S(C)(=O)=O)sc2c1	.	.	.	.	.	2	.	.
SMILES	FBA Mtb inh	GDH-TPI counter-1	UGM FP inh	Rv3671c inh	Mtb betalactam	SSB-PriA inh	Mtb FBA inh conf	GDH-TPI counter-2
Clc1ccc(-c2ccnc(-n3cccc3)n2)s1	45*	16	2	-1	-4	-14	+	157*
CCCC1Cc2c(sc3ncnc(N)c23)CO1 (stereo not drawn)	28*	2	1	0	5	-2	142*	121*
Cc1ccc(-c2nc3ncccn3c2NC(=O)C2CC2)cc1	63*	7	-3	0	0	-5	36*	10*
CCOc1ccc2[nH]c3c(NCC(C)C)ncnc3c2c1	77*	1	0	0	10	3	126*	110*
CN1CCN(c2cc(-c3cccc(C(=O)O)c3)nc3ccnn23)CC1	30*	18	.	.	.	.	55*	46*
CCCCn1c(=O)[nH]c(=O)c2c1nc(-c1ccc(OCCC)c(OCC)c1)n2CCOC	21	5	0	4	2	-10	.	.
Cc1ccc(Nc2nc(N)nc(N)c2N=O)cc1C	0	.	.	.	.	.	.	.
c1ccc2c(c1)[nH]c1cnccc12	37*	17	-2	-12	-2	-2	32*	41*
CCn1cc(C(=O)NC(C)C)c(=O)c2cc(F)c(N3CCN(C(=O)c4ccco4)CC3)cc21	55*	7	-1	-11	28	-9	100*	70*
O=C(NCCc1csc2nc(-c3ccc(F)cc3)nn12)c1ccc(Br)o1	.	.	.	.	.	9	.	.
O=C(CC1Sc2ccccc2NC1=O)OCc1cc(=O)oc2cc(O)ccc12 (stereo not drawn)	35*	21	2	-25	8	-6	91*	80*
CC1(C)Cc2nc(NCCN3CCOCC3)c(C#N)cc2CO1	1	1	1	9	-4	-12	.	.
NC(=O)c1cccn(Cc2ccc(C(F)(F)F)cc2)c1=O	52*	11	-4	5	-1	-10	96*	72*
CCCOc1ccc2c3c(c(=O)oc2c1)CCCC3	60*	3	2	-8	15	-14	97*	76*
N=c1c(S(=O)(=O)c2ccccc2)cc2c(=O)n3ccccc3nc2n1Cc1ccco1	64*	19	-2	-6	-3	-15	134*	97*
CC(=O)Nc1c(C(=O)Nc2ccc(C)c(C)c2)nnn1-c1ccc(C)cc1	.	.	.	.	.	-4	.	.
CC1CCCN(Cc2c(O)ccc3c(=O)c(-c4ccc5c(c4)OCCO5)coc23)C1 (stereo not drawn)	.	.	.	.	.	-5	.	.
CN1CCc2c(sc3nc(SCC(N)=O)n(-c4ccccc4)c(=O)c23)C1	4	16	1	0	9	-3	.	.
CC(=O)N1N=C(c2ccc(Cl)cc2)CC1c1cn(-c2ccccc2)nc1-c1ccco1 (stereo not drawn)	.	.	.	.	.	-4	.	.
CC(Oc1cc2oc(=O)cc(-c3ccccc3)c2cc1Cl)C(=O)NCC1CCC(C(=O)O)CC1 (stereo not drawn)	6	28	2	-8	-3	-2	.	.
